Experimental data from paper PMC4336329 (PLoS ONE, 2015).
Out of some 310,000 compounds screened, about 14,000 (4.5%) showed an effect of 50% or more. Effects have a minus sign here. The entries come from a sample that favours strong results as a whole.

Each compound was assayed against human ether-à-go-go-related gene (hERG) potassium channel (human, UniProt Q12809) (assay: primary screen, population patch clamp on CHO cells stably expressing hERG; higher = less effect of the substance).
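Note: peak tail current of the secondary pulse compared with the same well before compound.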

Sequence of human ether-à-go-go-related gene (hERG) potassium channel (Q12809 whole entry, looked up): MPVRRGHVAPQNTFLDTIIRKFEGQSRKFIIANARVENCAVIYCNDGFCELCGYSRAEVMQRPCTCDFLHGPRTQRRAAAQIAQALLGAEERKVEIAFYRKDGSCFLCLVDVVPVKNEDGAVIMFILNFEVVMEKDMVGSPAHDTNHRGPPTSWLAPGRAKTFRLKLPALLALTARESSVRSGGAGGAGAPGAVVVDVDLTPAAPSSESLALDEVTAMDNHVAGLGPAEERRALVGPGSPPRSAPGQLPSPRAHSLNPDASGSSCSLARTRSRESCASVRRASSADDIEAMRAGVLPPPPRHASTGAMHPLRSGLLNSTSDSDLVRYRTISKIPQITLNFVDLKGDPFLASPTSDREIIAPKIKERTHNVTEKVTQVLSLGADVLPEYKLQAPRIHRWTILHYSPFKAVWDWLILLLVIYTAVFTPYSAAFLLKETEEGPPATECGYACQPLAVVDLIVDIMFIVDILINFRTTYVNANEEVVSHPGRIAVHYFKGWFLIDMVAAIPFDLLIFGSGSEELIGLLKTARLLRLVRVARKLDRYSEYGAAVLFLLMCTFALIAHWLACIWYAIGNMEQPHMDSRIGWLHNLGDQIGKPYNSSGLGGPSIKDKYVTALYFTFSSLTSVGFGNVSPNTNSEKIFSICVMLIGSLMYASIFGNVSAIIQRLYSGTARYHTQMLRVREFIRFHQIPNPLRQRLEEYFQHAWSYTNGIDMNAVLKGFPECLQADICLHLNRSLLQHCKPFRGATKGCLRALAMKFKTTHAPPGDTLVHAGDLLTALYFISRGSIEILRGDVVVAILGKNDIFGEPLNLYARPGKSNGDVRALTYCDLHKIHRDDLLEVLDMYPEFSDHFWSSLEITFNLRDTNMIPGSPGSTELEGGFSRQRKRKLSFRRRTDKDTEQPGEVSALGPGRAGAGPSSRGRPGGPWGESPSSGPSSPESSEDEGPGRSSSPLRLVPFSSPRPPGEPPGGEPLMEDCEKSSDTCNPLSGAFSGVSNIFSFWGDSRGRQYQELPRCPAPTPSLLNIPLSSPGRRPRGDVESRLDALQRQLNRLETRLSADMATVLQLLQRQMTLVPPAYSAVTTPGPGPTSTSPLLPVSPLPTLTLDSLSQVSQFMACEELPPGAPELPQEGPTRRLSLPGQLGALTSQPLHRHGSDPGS

In order of rising “hERG current change (%, negative = inhibition) at 10uM” value:
1. C=CCNc1cnn(-c2ccc(C)cc2)c(=O)c1Sc1ccc(C)cc1  -79.4%
2. Cc1ccc(N(CC(O)CN2CCCCC2)S(=O)(=O)c2ccccc2[N+](=O)[O-])cc1 (stereo not shown)  -70.9%
3. Cc1ccc(N(CC(O)CN2CCCC2)S(=O)(=O)c2ccccc2)cc1 (stereo not shown)  -68.2%
4. Cc1ccc(N(CC(O)CN2CCCCC2)S(=O)(=O)c2ccccc2)cc1 (stereo not shown)  -68%
5. COc1ccc(Br)cc1CN1CCCC(C(=O)N2CCCCCC2)C1.O=C(O)C(=O)O (stereo not shown)  -62.4%
6. Cc1cccc(N(CC(O)CN2CCCC2)S(=O)(=O)c2ccccc2)c1 (stereo not shown)  -57%
7. COc1ccc(Br)cc1CN1CCCC(C(=O)N2CCCCC2)C1.O=C(O)C(=O)O (stereo not shown)  -55.8%
8. COc1cc(CN2CCc3c([nH]c4ccccc34)C2)cc(OC)c1  -55.7%
9. CSc1ccc(CN2CCc3c([nH]c4ccccc34)C2)cc1  -52.7%
10. CC(C)CN(CC(C)C)CC(O)CN(c1ccccc1)S(=O)(=O)c1ccccc1[N+](=O)[O-] (stereo not shown)  -51.5%
11. CN(C)c1ccnc2sc3c(=O)n(Cc4ccccc4)cnc3c12  -51%
12. Cc1cccc(NC(=O)CSc2nc3ccccc3nc2N2CCCCC2)c1  -36.5%
13. Cc1cccc(CN2CCc3c([nH]c4ccccc34)C2)c1  -33.4%
14. COc1ccc(OC)c(CN2CCCC(C(=O)N3CCCCC3)C2)c1.O=C(O)C(=O)O (stereo not shown)  -32.1%
15. Clc1cccc(CN2CCc3c([nH]c4ccccc34)C2)c1  -31.9%
16. O=C(C1CCCN(Cc2cc(Br)ccc2O)C1)N1CCCCC1.O=C(O)C(=O)O (stereo not shown)  -31.6%
17. O=[N+]([O-])c1ccccc1S(=O)(=O)N(CC(O)CN1CCCCC1)c1ccccc1 (stereo not shown)  -29.9%
18. Clc1ccc(CN2CCc3c([nH]c4ccccc34)C2)cc1Cl  -28.2%
19. CN1CCC(N(C)C(=O)/C=C/c2cn(-c3ccccc3)nc2-c2cccs2)CC1.Cl  -22.3%
20. CCOc1cc(CN2CCc3c([nH]c4ccccc34)C2)ccc1OC  -19%
21. CN(C)c1ccnc2sc3c(=O)n(-c4ccccc4)cnc3c12  -17.9%
22. Cc1ccc(-n2cnc3c(sc4nccc(N(C)C)c43)c2=O)cc1  -16.4%
23. C=CCNc1cnn(-c2ccc(C)cc2)c(=O)c1Cl  -12.7%
24. Cc1nc2ccccn2c1C(=O)NNC(=O)Nc1cccc(C(F)(F)F)c1  -11%
25. CC(C(N)=O)N1CC(c2ccc(Cl)cc2)CC1=O (stereo not shown)  -10.8%
26. CNc1cnn(-c2ccc(C)cc2)c(=O)c1Sc1ccc(C)cc1  -8.7%
27. CN(C)C(=O)c1ccc(NC(=O)c2cccc(S(=O)(=O)N3CCCc4ccccc43)c2)cc1  -8.06%
28. CCN(CC)C(=O)c1sc(NC(=O)Cc2cccs2)c(C#N)c1C  -6.24%
29. O=C(CCN1C(=O)c2ccccc2C1=O)Nc1ccc(F)cc1  -6%
30. Cc1ccc(-n2c(C)cc(/C=C3\NC(=O)NC3=O)c2C)c(C)c1  -5.9%
31. COc1ccccc1N(CC(O)CN1CCCC1)S(=O)(=O)c1ccccc1 (stereo not shown)  -4.48%
32. CCOC(=O)c1cc(-c2ccccc2)nn1Cc1cc(C)no1  -4.06%
33. C=CCN1C(=O)/C(=C2/Sc3ccccc3N2C)SC1=Nc1c(C)n[nH]c1C  -3.99%
34. Cc1cccc(N(CC(O)CN2CCOCC2)S(=O)(=O)c2ccccc2)c1 (stereo not shown)  -1.7%
35. COc1cc(OC)c(OC)cc1CN1CCCC(C(=O)N2CCCCC2)C1.O=C(O)C(=O)O (stereo not shown)  -1.45%
36. C[C@H](O)[C@@]1(O)CC[C@H]2[C@@H]3CC[C@@H]4C[C@H](O)CC[C@]4(C)[C@H]3CC[C@@]21C  -0.0961%
37. O=C(NC(Cc1c[nH]c2ccccc12)C(=O)OCC(=O)c1cccc2ccccc12)c1cccs1 (stereo not shown)  0.359%
38. CCOCCOc1nc2c(c(=O)n(C)c(=O)n2C)n1CCc1ccccc1  0.435%
39. Cc1ccc(N(CC2CO2)S(=O)(=O)c2ccccc2[N+](=O)[O-])cc1 (stereo not shown)  1.23%
40. COc1ccc(OC)c2[nH]c(=O)c(CCNS(=O)(=O)c3ccc(F)cc3)cc12  1.59%
41. CC(C)CNC(=O)CN(c1ccccc1)S(=O)(=O)c1ccccc1[N+](=O)[O-]  2.38%
42. CCCSCCCNC(=O)CN1C(=O)COc2ccc(S(=O)(=O)N3CCCC3)cc21  2.87%
43. CCOC(=O)CSCC(=O)N1CCC(Cc2ccccc2)CC1  3.24%
44. Cc1cc(C)n(CCc2nc(-c3cccs3)cs2)n1  3.48%
45. Cc1c(NC(N)=O)c(=O)n(-c2ccccc2)n1C  3.79%
46. O=C(Nc1ccc(NC(=O)C2CCCCC2)cn1)c1ccco1  4.68%
47. NC(=O)Cc1ccc(C(=O)c2ccccc2)s1  7.3%
48. C=CCN1C(=O)NC(=O)/C(=C/c2ccc(OC)c(COc3ccc(NC(C)=O)cc3)c2)C1=O  8.75%
49. NC(=O)[C@H]1CC2(CC(c3cccc(NC(=O)CC(c4ccccc4)c4ccccc4)c3)=NO2)CN1C(=O)C(c1ccccc1)c1ccccc1 (stereo partly shown)  8.82%
50. Cc1nc2sc(C(=O)O)c(N)c2c2c1COC(C)(C)C2  9.19%
51. CCN(CCO)Cc1cn[nH]c1-c1ccc(C)c(C)c1  9.28%
52. Cc1ccc(S(=O)(=O)NC2(C(F)(F)F)NC(=O)N(c3ccc(F)cc3)C2=O)cc1 (stereo not shown)  9.68%
53. COc1ccccc1CN1CCCC(C(=O)N2CCCCC2)C1.O=C(O)C(=O)O (stereo not shown)  10.6%
54. O=C(N/N=C/c1ccc(OC(=O)c2ccc3c(c2)OCO3)cc1)c1cncc(Br)c1  10.8%
55. COc1ccc(CNC(=O)c2n[nH]c3ccccc23)cc1OC  11.6%
56. COc1ccccc1N(CC(O)CN1CCOCC1)S(=O)(=O)c1ccccc1 (stereo not shown)  12.7%
57. CC1(C)NC(=O)N(CC(O)CN(c2ccccc2)S(=O)(=O)c2ccccc2[N+](=O)[O-])C1=O (stereo not shown)  13.7%
58. CCN1CCN(C(=O)c2c(-c3c(Cl)cccc3Cl)noc2C)CC1  20.9%
